# High-throughput results as filed in PubChem.
# Shown are actives, neighbours in structure and some others; about 2.2% of the full set was active somewhere.
# PGC1a acetyl inh: lowers PGC1a acetylation signal in U2OS cells | AlphaScreen anti-acetyl-lysine; with virally co-expressed GCN5 acetyltransferase | hit rate 0.17% among 350,000 | inhibition, % at 15.6 µM;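 active = every replicate shows inhibition of at least 40%; inconclusive = mean inhibition at least 40% but some replicate below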;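 also: 0% = neutral control wells and 100% = positive control wells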
# miR-122 sensor: miR-122 inhibition in Huh7 cells; Huh7 miR-122 Renilla luciferase sensor, 48 h; neutral wells = 0, positive control = 100; activation (reporter increase), % at 12.5 µM; hit rate 0.3% among 340,000; AID 602342;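 active = mean replicate activation score at least 90 and every replicate individually at or above 90; inconclusive = only one of the two criteria met; inactive = neither criterion met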;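 also: higher luciferase means less miR-122 activity so hits act as miR-122 inhibitors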
# PvdQ acylase: P. aeruginosa PvdQ acylase inhibition; purified PvdQ acylase, fluorescence plate reader; inhibition, % at 10 µM; hit rate 0.063% among 340,000; AID 488965; in the data active = inhibition above about 30%, passing the limit was not always enough; inconclusive = no clear call, values can overlap the other calls;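 also: 0% = vehicle neutral wells and 100% = reference inhibitor wells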
# Statin myotox sup: protects C2C12 myotubes from simvastatin toxicity; ATP luminescence, 48 h; scaled: DMSO 0, geranylgeraniol control 100; rescue of ATP level, % at 7.49 µM; hit rate 0.78% among 330,000; AID 602340;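 active = mean ATP rescue above about 67%, or every replicate alone reaching that limit, limit read from the data, passing the limit was not always enough; inconclusive = no clear call, values can overlap the other calls; inactive = mean under the limit and some replicate under it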;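 also: myotubes were challenged with 10 µM simvastatin during compound exposure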
# DENV2 CPE rescue: DENV2-induced cell death inhibition; DENV2-infected cells, cytopathic effect rescue, plate reader; CPE inhibition, % at 9.99 µM; hit rate 1.7% among 350,000; AID 651640; in the data active = CPE inhibition above about 20%, passing the limit was not always enough; inconclusive = no clear call, values can overlap the other calls; tested in BHK-21 cells;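 also: 0% = median of neutral control wells and 100% = median of positive control wells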
# Numbers without * were called inactive; ? = inconclusive; . = no result given; ! = not confirmed by another sample; [ ] = another dose, or the depositor's remark.
SMILES,PGC1a acetyl inh,miR-122 sensor,PvdQ acylase,Statin myotox sup,DENV2 CPE rescue
OC(c1ccc(Cl)c(F)c1)c1ncc(-c2cccc(F)c2)[nH]1 (stereo not given),.,124*,.,7,?
COc1cc(Nc2ccn3nccc3n2)cc(OC)c1OC,9,13,.,3,23*
C[C@H](CO)N1C[C@H](C)[C@H](CN(C)Cc2ccncc2)Oc2c(NC(=O)NC3CCCCC3)cccc2C1=O,12,7[16.7 µM],.,-28,16
Cc1cc(=O)oc(C)c1C(=O)NCCNC(=O)c1c(C)cc(=O)oc1C,-10,-4,-4,121*,.
Cc1ccccc1OCCCCN1CCCCC1,3,6,-7,5,34*
CN1C(=O)c2cc(NS(=O)(=O)c3ccc(F)cc3)ccc2OC[C@H]2O[C@@H](CC(=O)O)CC[C@@H]21,-1,3[16.7 µM],.,10,6
CC1CC(C)CN(C(=O)CSC2=Nc3ccccc3C3=NC(Cc4c[nH]c5ccccc45)C(=O)N23)C1 (stereo not given),.,212*,-13,8,.
Cc1ccc(S(=O)(=O)NCc2c(Cl)cccc2Oc2ccccc2)cc1,-21,.,5,11,.
CC(C)CC#Cc1cnc2c(c1)C(=O)N([C@@H](C)CO)C[C@H](C)[C@H](CN(C)Cc1ccc(C(=O)O)cc1)O2,11,4[16.7 µM],.,-1,78*
CC(=O)OCc1ccc(C2=CC(=O)CC(C)(C)C2=O)cc1,.,-2,.,2,1
O=C(C[C@H]1C=C[C@H](NS(=O)(=O)c2ccc(F)cc2)[C@@H](CO)O1)N1CCN(c2ccccc2)CC1,5,1[16.7 µM],.,12,2
O=C(N/N=C/c1c[nH]c2ccccc12)c1cccs1,12,2,.,.,46*
CCc1nnc(NC(=O)c2ccc(S(=O)(=O)N3CCCCC3)cc2)s1,.,.,6,3,1
COc1ccccc1NC(=O)N[C@@H]1CC[C@H](CCNC(=O)c2ccc3c(c2)OCO3)O[C@H]1CO,-6,2[16.7 µM],.,2,-9
O=C(O)c1ccc(C(=O)c2ccc3c(c2)C(=O)N(Cc2ccco2)C3=O)cc1,2,-5,0,110*,.
CN(O)/C=c1/ccc2c(n1)C(=O)C=CC=2,1,-5,12,93*,.
O=C(C[C@H]1CC[C@@H](NS(=O)(=O)c2cccc(F)c2)[C@H](CO)O1)N1CCCCC1,-1,.,.,11,25*
Nc1ccccc1Oc1ncc(C(F)(F)F)cc1Cl,46*,.,-9,20,.
COCCNC(=O)c1cc(-c2ccccc2)n(Cc2cc(C)no2)n1,8,-4,-16,-13,22*
CO[C@H]1CN(C)C(=O)c2ccc(NS(=O)(=O)c3ccc(Cl)cc3)cc2OC[C@H](C)N(C)C[C@@H]1C,16,.,.,.,-6
N#C/C(=C\c1ccc2c(c1)OCCO2)C(=O)NC1CCCCC1,.,.,8,.,62*
O=C(CSc1nnc(CNc2ccc(F)cc2)n1Cc1ccccc1)NCc1ccco1,2,-1,-12,1,.
C[C@@H]1CN([C@@H](C)CO)C(=O)c2cc(NC(=O)C3CCCCC3)ccc2O[C@H]1CN(C)C(=O)Nc1ccccc1,2,-1[16.7 µM],.,5,5
O=C(CNC(=O)c1cnccc1C(F)(F)F)c1cccc(Cl)c1,0,3,-12,78*,0
COc1ccc(COC[C@]23N=C4Sc5ccc([N+](=O)[O-])cc5C(=O)N4[C@H](c4ccccc4O2)[C@H]3CO[Si](C)(C)C(C)(C)C)cc1,-5,.,.,.,4
SMILES,PGC1a acetyl inh,miR-122 sensor,PvdQ acylase,Statin myotox sup,DENV2 CPE rescue
Cc1ccc(CNC(=O)CCS(=O)(=O)c2ccc(Cl)cc2)cc1,-2,0,-1,.,.
Cc1ccc2nc3n(c(=O)c2c1)-c1ccccc1C(=O)NC3CC(C)C (stereo not given),.,.,.,.,-3
O=C(CSc1nnc(-c2ccccc2)n1-c1ccc(Cl)cc1)N/N=C/c1ccccc1C(=O)O,45*,-2,-13,16,1
O=C(O)c1cccc(Nc2c([N+](=O)[O-])c(=O)oc3ccccc23)c1,3,3,1,6,3
O=C(N[C@@H]1CC[C@@H](CCNS(=O)(=O)c2ccccc2)O[C@H]1CO)c1cccnc1,-3,.,.,-7,32*
CC(C)NC(=O)Nc1cccc2c1O[C@@H](CN(C)C(=O)Nc1ccc(F)cc1)[C@@H](C)CN([C@H](C)CO)C2=O,0,6[16.7 µM],.,-19,22*
C[C@H](CO)N1C[C@H](C)[C@H](CN(C)Cc2ccc(C(=O)O)cc2)Oc2ccc(NS(=O)(=O)c3cn(C)cn3)cc2C1=O,2,0[16.7 µM],.,-21,41*
CO[C@H]1CN(C)C(=O)c2ccc(NC(=O)c3cc(C)on3)cc2OC[C@@H](C)N(C)C[C@@H]1C,-19,.,.,3,21*
COC(=O)C1=C(C)N(Cc2ccccc2C(F)(F)F)C(=NCc2ccc(C(F)(F)F)cc2)NC1CCc1ccccc1 (stereo not given),.,.,.,.,4
CC(C)C#Cc1cnc2c(c1)C(=O)N([C@@H](C)CO)C[C@H](C)[C@H](CN(C)C(=O)Nc1ccc(F)cc1)O2,-4,-7[16.7 µM],.,2,1
C[C@H]1CN([C@@H](C)CO)C(=O)c2c(c3ccccc3n2C)-c2ccccc2CO[C@@H]1CN(C)Cc1cccc2c1OCCCO2,1,.,.,.,13
COc1cccc(-c2ccc3c(c2)[C@@H]2[C@@H](CCN2C(=O)NC2CCCCC2)[C@H](CO)N3C)c1,-15,.,.,.,1
CC(=O)N1CCc2cc(Br)cc(S(=O)(=O)NCc3ccc(Cl)cc3)c21,8,110*,-10,-7,3
Brc1ccc2[nH]c3c(c2c1)CCC3,-19,10,-11,-4,-2
CC(=O)Oc1cc(OC(C)=O)c2c(C)cc(=O)oc2c1,2,2,-16,97*,.
O=C(C[C@@H]1CC[C@@H](NC(=O)CCN2CCCCC2)[C@H](CO)O1)Nc1nccs1,13,.,.,-13,-1
CCN1CCN(c2ncnc3c2cnn3-c2ccc(Cl)cc2)CC1,7,-6,13,-6,50*
COc1ccc2c3c([nH]c2c1)[C@H](CO)N(Cc1cc(F)ccc1F)CC31CCN(C(=O)C2CCC2)CC1,-4,.,.,.,2
O=C(N[C@@H]1CC[C@@H](CCNS(=O)(=O)c2cccc(Cl)c2)O[C@H]1CO)c1ccccc1,1,.,.,2,77*
O=C(O/N=C1\CCS(=O)(=O)c2sccc21)c1ccc(F)cc1,.,-3,5,1,-1
COc1cccc(-c2nc3nc(C)cc(C)n3c2NC2CCCC2)c1,.,.,.,.,30*
